# Test results reported in paper PMC4552634, “A New Set of Chemical Starting Points with Plasmodium falciparum Transmission-Blocking Potential for Antimalarial Drug Discovery” (PLoS ONE, 2015).
# Read-outs that look alike come from different tables or passages of the source. In all, about 13,000 compounds went through this assay and about 3,200 (25%) showed an effect of 50% or more. The list shows a part of the results.
# Tested on: P. falciparum stage V gametocytes
# Set-up: BacTiter-Glo ATP luminescence viability of purified stage V gametocytes in 384-well plates, per cent inhibition versus DMSO
# Conditions: 48 h, 5 µM, inhibitor
SMILES,% Inhibition,% Inhibition (% Inhibition)
O=C(c1cccs1)N(Cc1cccc(-c2ccc(CNCCc3ccccc3)cc2)c1)C1CCN(Cc2ccccc2)CC1 [TCMDC-140566],66.5%,–
COc1ccc2nccc([C@@H](O)CN3CCC(NC(=O)c4ccc5cc[nH]c5c4)CC3)c2c1 [TCMDC-140743],-6.563%,–
CCOc1ccnc(=O)[nH]1 [TCMDC-124258],20.67%,–
NC(N)=NN=Cc1ccc2ccc3ccccc3c2c1 [TCMDC-137902],101.6%,–
O=C(Nc1cccc(-c2ccc(-c3nc4cc(C(F)(F)F)ccc4[nH]3)s2)c1)c1c[nH]cn1 [TCMDC-136934],63.59%,–
O=C(/C=C/c1ccc([N+](=O)[O-])cc1)NC1CCC(CN2CCC(c3c[nH]c4ccccc34)CC2)CC1 (stereo not drawn) [TCMDC-139950],–,23.65%
O=C(/C=C/c1ccc(Cl)c(Cl)c1)NC1CCC(CN2CCC(c3nc4ccccc4n3CCCO)CC2)CC1 (stereo not drawn) [TCMDC-140313],5.954%,–
O=C(NCCc1cccc(F)c1)c1cc(Br)cc(N2CCN(c3ccncc3)CC2)c1 [TCMDC-135145],3.253%,–
O=C(COc1ccccc1Cl)N1CCc2cc3nccc(N4CCN5CCC[C@H]5C4)c3cc21 [TCMDC-140049],15.14%,–
NCCCNc1ccc(-c2ccc(NC(=O)Nc3cc(C(F)(F)F)ccc3F)cc2)cn1 [TCMDC-133550],53.18%,–
Cc1ccc(NC(=O)NC2CCN(CCC(NC(=O)Cc3ccccc3)c3ccc(Cl)c(Cl)c3)CC2)cc1 (stereo not drawn) [TCMDC-141708],-50.52%,–
COc1ccc2c(c1)CC(NCc1ccc(-c3ccc4nc[nH]c4c3)cc1)C2 (stereo not drawn) [TCMDC-133483],36.76%,–
CCc1c(CCNCCCCCCNCCc2ccccc2)ccc(OC)c1OC [TCMDC-132063],92.32%,–
O=C(Nc1ccc2c(c1)CCCN2S(=O)(=O)c1cccs1)c1cc([N+](=O)[O-])ccc1Cl [TCMDC-125153],96.55%,–
CC[C@H](C)CNC(=O)c1cncc(-c2cccc(CNC3Cc4ccccc4C3)c2)c1 [TCMDC-134218],-33.07%,–
Cc1cc(Cl)c(S(=O)(=O)N(C)c2ccccc2)cc1OCC(=O)NC1CCCCC1 [TCMDC-124368],-27.39%,–
COc1ccc2nccc([C@@H](O)CN3CCC(NC(=O)C(=O)c4c[nH]c5c(C)cccc45)CC3)c2c1 [TCMDC-141107],-28.63%,–
CN1C(=O)OC[C@@H]1Cc1ccc2[nH]cc(C3=CCN(Cc4ccccc4)CC3)c2c1 [TCMDC-137790],15.2%,–
CN(C)c1cccc(NC(=O)NC2N=C(c3ccccc3)c3ccccc3N(CC(=O)N(C)c3ccccc3)C2=O)c1 (stereo not drawn) [TCMDC-131985],33.13%,–
c1ccc2[nH]c(Nc3ccc(Nc4nc5ccccc5[nH]4)cc3)nc2c1 [TCMDC-131951],-2.479%,–
O=C(NCc1cccc(F)c1)Nc1ccc(-c2ccc(-c3nc4ccc(C(F)(F)F)cc4[nH]3)cc2)cc1 [TCMDC-133287],-9.31%,–
N#Cc1c(Cl)cccc1Oc1ccc(S(=O)(=O)NC2CCC(CN3CCC(c4c[nH]c5ccccc45)CC3)CC2)cc1 (stereo not drawn) [TCMDC-140167],–,10.9%
O=C(NC1CCC(CCN2Cc3cccc(F)c3C2)CC1)c1cccc(-c2cccnc2)c1 (stereo not drawn) [TCMDC-139623],-21.05%,–
Cc1cc(OCCN2CCCCC2)ccc1NC(=O)c1cccc2c(=O)n(Cc3ccc(Cl)cc3)cnc12 [TCMDC-136727],103.4%,–
COC(=O)C1=C(C)NC2=C(C(=O)CC(c3ccc(OC)c(OC)c3)C2)C1c1cccc(O)c1 (stereo not drawn) [TCMDC-125609],17.77%,–

SMILES,% Inhibition,% Inhibition (% Inhibition)
CN1CCN(c2ncnc3ccc(NC(=O)Nc4ccc(Cl)c(Cl)c4)cc23)CC1 [TCMDC-139439],21.32%,–
COc1cc(CNC[C@@H](O)[C@H](Cc2ccccc2)NC(=O)c2cc(OC(C)C)cc(N3CCCS3(=O)=O)c2)cc(OC)c1 [TCMDC-134559],3.73%,–
CCN(CC)/C(=N/C(=N)Nc1ccc(Br)cc1)NCCCCCCN/C(=N\C(=N)Nc1ccc(Br)cc1)N(CC)CC [TCMDC-131814],118.9%,–
CCn1c(-c2nonc2N)nc2c(-c3cccc(NC(=O)Nc4cccc(OC)c4)c3)ncc(OCCCN)c21 [TCMDC-136180],96.94%,–
COc1ccc(NC(=O)c2ccc3cc4ccccc4cc3c2)cc1N1CCN(C)CC1 [TCMDC-138983],82.38%,–
COc1cccc(OCC2CCCN(CCCCNC(=O)c3ccc(NC(=O)c4ccc(Cl)cc4)cc3)C2)c1 (stereo not drawn) [TCMDC-138269],92.38%,–
Cc1cccc2[nH]c(-c3cccc(-c4cccc(NC(=O)C(C)CN(C)C)c4)c3)nc12 (stereo not drawn) [TCMDC-137110],-50.7%,–
O=C(Nc1ccc(OC2CCN(Cc3ccc(F)cc3)C2)c(Cl)c1)c1ccoc1 (stereo not drawn) [TCMDC-133755],23.17%,–
OC(CNCc1ccccc1)c1cc(OCc2ccccc2)cc(OCc2ccccc2)c1 (stereo not drawn) [TCMDC-132079],44.54%,–
c1ccc(CNCc2cccc(-c3csc(-c4nc5ccccc5[nH]4)c3)c2)cc1 [TCMDC-132715],-5.062%,–
Cc1ccccc1NC1=NC(=S)N(c2cccc(C(F)(F)F)c2)C12CCC(C(C)(C)C)CC2 (stereo not drawn) [TCMDC-125677],20.36%,–
COc1cc2ccccc2cc1OCCCN1CCN(CC(c2ccc(F)cc2)N2CCN(C(C)C)CC2)CC1 (stereo not drawn) [TCMDC-135496],103.4%,–
Nc1nc(N)c2c3c(cnc2n1)CCCC3 [TCMDC-137925],38.2%,–
CC1(C)N=C(N)N=C(N)N1c1ccc(Oc2ccccc2)cc1 [TCMDC-137712],1.861%,–
O=C(/C=C/c1ccc(Cl)cc1)NC1CCC(CN2CCC(c3c[nH]c4ccccc34)CC2)CC1 (stereo not drawn) [TCMDC-139701],–,108.5%
CCN(C)CCCn1c(N(C)C)nc2cc(-n3cnc4cc(-c5ccc(Cl)cc5)sc4c3=O)ccc21 [TCMDC-138926],-50.75%,–
CS(=O)(=O)c1ccc(-c2cnc(N)c(-c3cccc(CO)c3)c2)cc1 [TCMDC-133352],33.58%,–
COc1ccc(Nc2nc(N/N=C/c3ccc(-c4ccc([N+](=O)[O-])cc4)o3)nc(Nc3ccccc3)n2)cc1 [TCMDC-124187],17.9%,–
CC(C)CCN(Cc1cncn1Cc1ccccc1F)C(=O)c1cncc(-c2ccccc2)c1 [TCMDC-132470],20.84%,–
C=CCc1cc(SC)ccc1Oc1ccc(N)cc1 [TCMDC-137690],-96.62%,–
CC(=O)Nc1ccc(C(=O)Nc2ccc(-c3csc(-c4nc5ccccc5[nH]4)c3)cc2)cn1 [TCMDC-132393],4.532%,–
CCn1c(SCC(=O)Nc2cc(C(F)(F)F)ccc2Cl)nc2ccccc2c1=O [TCMDC-125426],3.057%,–
CSc1cccc(Nc2nc3ccc(S(=O)(=O)NC(C)C(C)C)cc3n2[C@H](C)C(C)(C)C)c1 (stereo partly drawn) [TCMDC-136239],-63.84%,–
Cc1cc(N)c2cc(NC(=O)c3cc4ccccc4s3)ccc2n1 [TCMDC-139336],120.6%,–
CC(C)(C)CCOC(=O)N1CCc2c(cc(O)c(O)c2Cl)C(c2ccc(O)cc2)C1 (stereo not drawn) [TCMDC-141981],-77.14%,–

SMILES,% Inhibition,% Inhibition (% Inhibition)
COc1cccc(CNC[C@@H](O)[C@H](Cc2ccccc2)NC(=O)c2cc(OC(C)C)cc(N3CCCCS3(=O)=O)c2)c1 [TCMDC-134522],-6.565%,–
O=C(NCc1ccco1)c1ccc(S(=O)(=O)c2ccc(Cl)cc2)cc1 [TCMDC-124393],65.45%,–
N=C(N)c1cc(Cl)cc(NC(=O)Nc2cc(Cl)cc(C(=N)N)c2)c1 [TCMDC-124110],-2.183%,–
CCCCCCCNC(=O)NCC1CCCN(CCCCCNC(=O)/C=C/c2ccc(Cl)c(Cl)c2)C1 (stereo not drawn) [TCMDC-139518],11.83%,–
CC(C)(C)c1ccccc1SC1=C(O)CC2(CCNCC2)OC1=O [TCMDC-140973],16.85%,–
CCCC(=O)Nc1ccc(OCCCCN(Cc2ccccc2C(F)(F)F)c2ccc(C(F)(F)F)c(C#N)c2)cc1 [TCMDC-133359],32.41%,–
COCc1nc(-c2ccccc2)nc(N2CCN(C(=O)NC(C)C)CC2)c1Cc1ccccc1F [TCMDC-124782],9.126%,–
CCN1CCN(c2cc(C)c3cc(NC(=O)c4ccc(Br)o4)ccc3n2)CC1 [TCMDC-123600],1.193%,–
Cc1cccc2[nH]c(-c3cccc(-c4cccc(NC(=O)NCc5cccc(F)c5)c4)c3)nc12 [TCMDC-133291],37.78%,–
CC(=O)N1N=C(c2[nH]c3ccc(Br)cc3c2C)OC1c1ccccc1 (stereo not drawn) [TCMDC-124752],9.307%,–
CS(=O)(=O)c1ccc(CCNCc2ccc(-c3ccc(CN(C(=O)C4CCCC4)C4CCN(Cc5ccccc5)CC4)cc3)nc2)cc1 [TCMDC-141511],48.38%,–
CCN(CC)CCCN(CCCN(CC)CC)c1cc(C)nc(Nc2ccc3cc(Br)ccc3c2)n1 [TCMDC-137611],92.7%,–
CN(c1ccc2c(c1)nc(NCc1ccc(F)cc1)n2C)c1ccnc(Nc2ccc(CS(C)(=O)=O)cc2)n1 [TCMDC-138747],36.21%,–
COc1ccc(CNCc2ccccc2)cc1-c1ccc(S(=O)(=O)NCCN2CCCC2)cc1 [TCMDC-132247],102%,–
CCCCN(CCCC)C(=NC(=N)NCc1ccc(Cl)c(Cl)c1)NCCCCCCNC(=NC(=N)NCc1ccc(Cl)c(Cl)c1)N(CCCC)CCCC [TCMDC-131821],116.7%,–
FC(F)(F)c1cccc(-c2cc(NCCCn3ccnc3)nc(-c3ccncc3)n2)c1 [TCMDC-125414],56.64%,–
O=C(NC1CCN(Cc2ccccc2)CC1)c1ccc2c(=O)n(Cc3ccc(Cl)cc3)c(=S)[nH]c2c1 [TCMDC-125694],0.6987%,–
O=C(/C=C/c1ccc([N+](=O)[O-])cc1)NC1CCC(CN2CCC(c3c[nH]c4ccccc34)CC2)CC1 (stereo not drawn) [TCMDC-139934],–,72.83%
O=C(Nc1ccc(-c2csc(-c3nc4ccccc4[nH]3)c2)cc1)Nc1ccc(F)c(F)c1F [TCMDC-133221],23.86%,–
O=C(Nc1ccc2nccc(N3CCN4CCC[C@H]4C3)c2c1)c1ccc(Cl)c(Cl)c1 [TCMDC-139628],19.58%,–
CC(CN(C)C)C(=O)Nc1ccc(-c2ccc(-c3nc4ccc(C(F)(F)F)cc4[nH]3)cc2)cc1 (stereo not drawn) [TCMDC-137113],-54.47%,–
Cc1ccc(-c2ccc(NC(=O)N3CCc4cc(Br)c(N5CCN(C)CC5)cc43)cc2)cn1 [TCMDC-139294],-24.43%,–
CCCCC(CCCC)CN1C(=O)C(c2ccccc2)(c2ccccc2)N=C1N [TCMDC-136878],-47.08%,–
Cc1ccc(CNC(=O)[C@H](CC(C)C)Nc2cc(C)nc(NCc3ccccc3C)n2)cc1 [TCMDC-134910],-39.78%,–
CCc1cccc(-n2c(=O)c3cccnc3n2CC(=O)NCc2ccccc2Cl)c1 [TCMDC-125159],19.11%,–
